NPSR antagonist: neuropeptide S receptor (human) antagonism, cAMP; Q6W5P4; CHO-NPSR cells, cAMP TR-FRET, antagonist mode; Potency, µM (top dose mostly 38.3 µM), inactives show at the top dose activity change, negative = inhibition, actives largely listed as inhibitors; actives 1% (n = 220,000); AID 1461; also: nearly all actives have a fitted effect of over 50% in size
HPGD block: inhibitors of human 15-hydroxyprostaglandin dehydrogenase (HPGD); P15428; purified HPGD, NADH fluorescence kinetic, PGE2 substrate; Potency, µM, for the others: top-dose activity change, negative = inhibition, hits mostly inhibitors; actives 4.3% (n = 150,000); AID 894; active = well fitted inhibition curve with a large enough effect, not every such curve was filed as active; inconclusive = small, poorly fitted or top-dose-only effect, or another doubt; inactive = no such curve, though single readings can be large or run the other way
Target sequence (P15428 whole entry, looked up): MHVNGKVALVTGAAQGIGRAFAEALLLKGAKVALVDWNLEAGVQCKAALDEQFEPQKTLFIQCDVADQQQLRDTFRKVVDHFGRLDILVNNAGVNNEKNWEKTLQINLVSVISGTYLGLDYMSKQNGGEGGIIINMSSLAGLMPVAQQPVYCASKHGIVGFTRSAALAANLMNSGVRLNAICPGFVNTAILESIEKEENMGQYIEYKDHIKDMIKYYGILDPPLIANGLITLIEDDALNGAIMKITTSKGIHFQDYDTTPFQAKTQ
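20 nM HPGD preincubated 15 min at room temperature with compound in 50 mM Tris-HCl pH 8, 0.01% Tween 20. Started with 1 mM NAD+ and 30 uM prostaglandin E2; NADH fluorescence (360/450 nm) read 5 times over 30-s intervals, last minus first.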
Tau fluor cs: counter-screen for tau fibril formation inhibitors | tau K18 P301L Alexa594 fluorescence, heparin fibrillization | Potency, µM (doses to about 57.7 µM), for inactives: at the top dose activity change, negative = decrease | actives 0.93% (n = 280,000) | AID 1463; also: nearly all actives have a fitted effect of over 55% in size
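Human tau K18 P301L (15 uM unlabeled, 0.24 uM Alexa 594-labeled) in 100 mM sodium acetate pH 7 with 20 uM heparin, 6 hr at 37 C. ThT 30 uM added, 1 hr ambient; Alexa 594 FP and total fluorescence read at 555/632 nm.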
Tau fibril ThT: tau fibrillization inhibition (ThT binding); actives 2.1% (n = 270,000); recombinant tau K18 P301L (four-repeat tau fragment), heparin-induced fibrillization, ThT fluorescence; P10636; AID 1460; Potency, µM (titrated, usually from 57.4 µM), for inactives: at the highest dose activity, negative = inhibition, hits mostly inhibitors; also: nearly all actives have a fitted effect of over 55% in size
Target sequence (P10636 561-689 P618L limits assumed): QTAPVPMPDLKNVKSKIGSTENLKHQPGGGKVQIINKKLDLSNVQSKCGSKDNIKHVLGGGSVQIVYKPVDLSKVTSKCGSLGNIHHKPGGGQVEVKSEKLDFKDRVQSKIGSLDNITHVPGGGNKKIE
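In this qHTS, human K18 P301L tau is incubated with compound and heparin for 6 hr at 37 C, and Thioflavin T fluorescence then reports fibril load.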
ALDH1A1 block: ALDH1A1 (human) enzyme inhibition; P00352; Purified ALDH1A1, NADH fluorescence, propionaldehyde substrate; Potency, µM (titrated, usually from 75.3 µM), for the others: top-dose activity, negative = inhibition, actives largely listed as inhibitors; actives 7.3% (n = 220,000); AID 1030; active = well fitted inhibition curve with a large enough effect, not every such curve was filed as active; inconclusive = small, poorly fitted or top-dose-only effect, or another doubt; inactive = no such curve, though single readings can be large or run the other way;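 also: plate controls were no enzyme wells and a reference inhibitor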
Tau FP inhib: inhibitors of human tau fibril formation | K18 P301L tau heparin fibrillization, Alexa594 FP, 6 h | Potency, µM (series often up to 57.7 µM), inactives show top-dose activity, negative = inhibition, most hits filed as inhibitors | actives 0.39% (n = 280,000) | AID 1468; also: nearly all actives have a fitted effect of over 55% in size
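Compound effects on tau fibrillization are measured by Alexa 594 fluorescence polarization (ex 555, em 632 nm). K18 P301L tau is used at 15 uM with 0.24 uM labeled tracer, and 20 uM heparin induces aggregation over 6 hr at 37 C.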
Starred values were filed as active, the others as inactive; u = inconclusive; x = not tested or not shown; [ ] = another dose, or the depositor's remark. An excerpt weighted towards active compounds, which were near 9.5% of everything screened. Unless noted, calls follow the shape of the dose curve; as a rule, active = well fitted curve in the direction sought with a large enough effect; inconclusive = small, poorly fitted or top-dose-only effect, or another doubt; inactive = no such curve, though single readings can be large; an effect the other way counts as inactive or inconclusive. Unless noted, % is scaled to controls: 0 for no effect and ±100 for the full control effect; potency is read from the fitted curve at half-maximal effect.

SMILES | NPSR antagonist | HPGD block | Tau fluor cs | Tau fibril ThT | ALDH1A1 block | Tau FP inhib
COC(=O)[C@@H](NC(=O)NCc1cccs1)C(C)C | -8.9%[46.1 µM] | -3.3% | -8.5% | -2.2% | -10.2% | -2.9%
CCOC(=O)C1CCCN(C(=O)c2ccc3c(c2)N(Cc2ccccc2)C(=O)c2ccccc2S3(=O)=O)C1 (centres undefined) | x | x | -14.9% | -6.2% | x | 6.7%
Cc1n[nH]c(C)c1S(=O)(=O)N(CC(=O)NCc1ccccc1Cl)c1ccc(C(C)C)cc1 | x | x | u | -14.9% | x | -6.3%
COc1ccc(-c2nnc3ccc(SC)nn23)cc1 | -3.6%[46.1 µM] | 31.6µM* | -4.8% | u | u | 3.6%
CCc1ccc(NC(=O)CC2NCCNC2=O)cc1 (centres undefined) | -9.0%[46.1 µM] | -12.0% | 3.6% | -2.6% | 6.6% | 6.6%
CCc1cc2c(=O)c(-c3cnn(-c4ccccc4)c3)c(C)oc2cc1OCC(=O)Nc1cccc(C)c1 | u | -6.2% | -2.3% | -9.6% | 2.6% | 1.7%
CCOc1cc(/C=C(\C#N)c2[nH]nc(N)c2C#N)ccc1O | -10.8%[46.1 µM] | 25.1µM* | u | 14.1µM* | u | -3.1%
Cc1ccc2oc3c(c(=O)c2c1)C(c1cccc(O)c1)N(CCCN1CCOCC1)C3=O (centres undefined) | x | x | -5.5% | -9.7% | x | -1.4%
COc1ccccc1N1CCN(C(=O)c2cnn(-c3ccc(F)cc3F)c2C2CCNCC2)CC1 | x | x | -0.7% | -5.2% | x | -0.1%
Cc1ccc(C)c(SCC(=O)NCc2ccco2)c1 | 2.7%[46.1 µM] | 7.94µM* | -7.7% | -10.5% | u | 1.9%
O=C1CC(c2ccc(F)cc2)Cc2nc(N3CCOCC3)ncc21 (centres undefined) | -20.3%[46.1 µM] | -21.1% | 0.0% | 1.1% | 28.2µM* | 0.4%
CCN1C(=O)/C(=C2\C=Cc3ccccc3N2CC)SC1=S | u | -10.6% | u | 6.31µM* | 2.4% | 12.5%
CCOc1ccc(NC(=S)N(CCN2CCOCC2)Cc2ccc3c(c2)CCCN3CC)cc1 | -39.0% | x | u | u | 12.6µM* | 12.2%
Cc1ccc(Cn2ccsc2=NC(=O)CCl)cc1 | -9.5% | x | -5.2% | -2.8% | 10µM* | 5.6%
COc1ccc(C2C(C(=O)Nc3cccnc3)=C(C)Nc3nc(-c4ccccc4)nn32)cc1OC (centres undefined) | x | x | -9.4% | -11.9% | x | -1.7%
O=C(CSc1ccc2ccccc2n1)c1ccc2c(c1)OCO2 | -26.2%[46.1 µM] | 8.91µM* | -30.0% | u | u | u
COc1ccc(CCN2CCCn3c2nc2c3c(=O)n(Cc3ccccc3F)c(=O)n2C)cc1OC | -17.6%[46.1 µM] | u | -17.7% | -14.3% | 3.55µM* | 14.2%
COc1ccc(-c2noc(CN3CCN(c4ccccc4F)CC3)n2)cc1OC | -21.9%[46.1 µM] | -12.9% | -15.5% | -11.4% | u | 5.7%
Cc1ccc(-n2nnnc2-c2ccccc2)cc1 | -8.6% | x | -6.1% | -3.2% | -1.4% | 4.0%
Cc1cccc(Nc2nc(-c3ccc4c(c3)OCCO4)cs2)c1 | -4.6%[46.1 µM] | -7.7% | 12.6µM*[quencher] | 7.08µM* | 20µM* | 4.3%
CCCNC(=S)N1CCN(C(c2ccccc2)c2ccccc2)CC1 | -28.5% | -10.5% | -19.4% | -13.3% | u | -5.8%
CCc1cc2c(=O)c(-c3ccc(F)cc3)c(C)oc2cc1OCC(=O)O | 20.3% | x | -24.8% | u | 35.5µM* | -5.1%
O=C(O)c1cc(S(=O)(=O)Nc2cccc(F)c2)ccc1Cl | x | -10.2% | x | x | 6.8% | x
NC(=O)COC(=O)c1cccnc1Nc1ccccc1F | 24.2% | x | -6.9% | -5.3% | 11.2µM* | -8.3%
CCC(CO)NC(=O)c1cc2c(s1)CCC2 (centres undefined) | -7.3%[46.1 µM] | -4.5% | 0.2% | -1.3% | 3.5% | 0.8%
O=C(/C=C/c1c(Cl)nc2ccccn12)N1CCCCC1 | -7.2% | x | 5.0% | 2.9% | 11.2µM* | 3.0%

Assay outcomes as filed in PubChem BioAssay.
